Measured values published in PubChem BioAssay AID1159580 (chemical genetic matrix, 2015).
Several values for one entry are separate records, joined by “and”; a condition that tells them apart may be missing. Equal entries are not always repeated. About 2,000 (36%) of roughly 5,500 compounds were called active. Another 18% or so got no clear call; they are omitted. Cut-off read from the data, not from the text of the source: active = normalized growth mostly below about 0.91 (no sharp cut-off); inconclusive = no clear call, values can overlap the other calls; inactive = mostly above about 0.92. The list shows a part of the results.

Assay: chemical genetic growth profiling, strain panel (AID 1159580);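 note: tested at 20 µM; growth read once vehicle control cultures reached saturation at 30 °C; 1 = growth at the plate median or of vehicle wells; lower values mean less growth of the strain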
Conditions: S. cerevisiae deletion strains, growth OD

Measured: normalized growth

O=C(CCc1ccc(O)cc1)c1c(O)cc(O)cc1O[C@@H]1O[C@H](CO)[C@@H](O)[C@H](O)[C@H]1O
inactive: locus YAL021C, strain ccr4, active compounds read low 1.01 | locus YAL026C, strain drs2, active compounds read low 1.01 | locus YAL030W, strain snc1, active compounds read low 1.01 | locus YBL061C, strain skt5, active compounds read low 1.02 | locus YBR009C, strain hhf1, active compounds read low 1.02 | locus YBR021W, strain FUR4, active compounds read low 1.01 | locus YBR023C, strain chs3, active compounds read low 1.01 | locus YBR171W, strain sec66, active compounds read low 1.05 | locus YBR229C, strain ROT2, active compounds read low 1.02 | locus YBR231C, strain swc5, active compounds read low 1.02 | locus YBR279W, strain paf1, active compounds read low 1 | locus YCL011C, strain gbp2, active compounds read low 1.02 | locus YCL016C, strain dcc1, active compounds read low 1.02 | locus YCL029C, strain bik1, active compounds read low 0.982 | locus YCL061C, strain MRC1, active compounds read low 1.02 | locus YCL069W, strain vba3, active compounds read low 1.01 | locus YCR088W, strain abp1, active compounds read low 1.01 | locus YDL005C, strain med2, active compounds read low 1.02 | locus YDL035C, strain GPR1, active compounds read low 1.04 | locus YDL040C, strain nat1, active compounds read low 1.01 | locus YDL074C, strain BRE1, active compounds read low 1.05 | locus YDL101C, strain DUN1, active compounds read low 1.02 | locus YDL134C, strain PPH21, active compounds read low 1.06 | locus YDL185W, strain tfp1, active compounds read low 0.993 | locus YDL192W, strain arf1, active compounds read low 0.986 | locus YDR001C, strain nth1, active compounds read low 1.01 | locus YDR069C, strain doa4, active compounds read low 1.03 | locus YDR101C, strain arx1, active compounds read low 0.998 | locus YDR137W, strain rgp1, active compounds read low 0.993 | locus YDR159W, strain sac3, active compounds read low 1.03 | locus YDR162C, strain NBP2, active compounds read low 1.06 | locus YDR195W, strain ref2 0.997 | locus YDR297W, strain sur2, active compounds read low 1.02 | locus YDR318W, strain mcm21, active compounds read low 0.986 | locus YDR334W, strain swr1, active compounds read low 1.02 | locus YDR335W, strain msn5, active compounds read low 1.01 | locus YDR388W, active compounds read low 0.992 | locus YDR392W, strain spt3, active compounds read low 1.02 | locus YDR502C, strain sam2, active compounds read low 0.998 | locus YEL003W, strain gim4, active compounds read low 1.01 | locus YEL037C, strain rad23, active compounds read low 1.01 | locus YEL061C, strain CIN8 (second series), active compounds read low 1.01 | locus YEL061C, strain CIN8, active compounds read low 1.02 | locus YER015W, strain faa2, active compounds read low 1.02 | locus YER016W, strain bim1, active compounds read low 1.01 | locus YER110C, active compounds read low 0.981 | locus YER111C, strain swi4, active compounds read low 1.02 | locus YER155C, strain BEM2 (second series), active compounds read low 1.02 | locus YER155C, strain BEM2, active compounds read low 1 | locus YER167W, strain BCK2, active compounds read low 1.02 | locus YFR010W, strain ubp6, active compounds read low 1.01 | locus YGL078C, strain dbp3, active compounds read low 0.985 | locus YGL086W, strain mad1, active compounds read low 1.01 | locus YGL167C, strain pmr1, active compounds read low 1.03 | locus YGL173C, strain kem1, active compounds read low 1.02 | locus YGL227W, strain vid30, active compounds read low 1.02 | locus YGL240W, strain doc1, active compounds read low 1.02 | locus YGL248W, strain PDE1, active compounds read low 1.03 | locus YGL253W, strain hxk2, active compounds read low 1.02 | locus YGR135W, strain pre9, active compounds read low 1 | locus YGR252W, strain gcn5, active compounds read low 1.01 | locus YHR013C, strain ard1, active compounds read low 1.03 | locus YHR027C, strain rpn1, active compounds read low 1.02 | locus YHR030C, strain SLT2, active compounds read low 1.02 and 0.996 | locus YHR079C, strain IRE1 (second series), active compounds read low 1 | locus YHR079C, strain IRE1, active compounds read low 0.972 | locus YHR094C, strain hxt1, active compounds read low 0.988 | locus YHR129C, strain ARP1, active compounds read low 1.03 | locus YHR142W, strain chs7, active compounds read low 1.02 | locus YHR200W, strain rpn10, active compounds read low 1.02 | locus YIL066C, strain RNR3, active compounds read low 1.05 | locus YIL073C, strain SPO22, active compounds read low 1.01 | locus YIL125W, strain kgd1, active compounds read low 0.986 | locus YIR030C, strain dcg1, active compounds read low 0.973 | locus YJL092W, strain hpr5, active compounds read low 1.02 | locus YJL095W, strain BCK1 (second series), active compounds read low 1.01 | locus YJL095W, strain BCK1, active compounds read low 1.05 and 0.981 | locus YJL115W, strain asf1, active compounds read low 1.01 | locus YJL129C, strain trk1, active compounds read low 1.01 | locus YJL134W, strain LCB3, active compounds read low 1.01 | locus YJL154C, strain vps35, active compounds read low 1.01 | locus YJL164C, strain tpk1, active compounds read low 1.02 | locus YJL166W, strain qcr8, active compounds read low 1.02 | locus YJL168C, strain set2, active compounds read low 0.983 | locus YJL187C, strain SWE1 (second series), active compounds read low 1.03 | locus YJL187C, strain SWE1, active compounds read low 1.04 | locus YJR043C, strain POL32, active compounds read low 1.06 | locus YJR066W, strain TOR1, active compounds read low 0.942
